# Laboratory results as given in paper PMC7862700, “An all-to-all approach to the identification of sequence-specific readers for epigenetic DNA modifications on cytosine”.
# Key:
# Assay in all cases: DAPPL (digital affinity profiling via proximity ligation, sequencing); 10 mM Tris-HCl pH 7.5, 50 mM NaCl, 1 mM DTT, 4% glycerol, room temperature, 30 min; GST-TFs on glutathione beads, 16-mer random dsDNA library, 0.1% formaldehyde crosslink after washing; high values mean tight binding
# FEV = biological target: T1, FEV (Homo sapiens, UniProt Q99581 1-238); conditions: protein: recombinant; tags: N-terminal GST; dsDNA, one strand shown
# T1 sequence: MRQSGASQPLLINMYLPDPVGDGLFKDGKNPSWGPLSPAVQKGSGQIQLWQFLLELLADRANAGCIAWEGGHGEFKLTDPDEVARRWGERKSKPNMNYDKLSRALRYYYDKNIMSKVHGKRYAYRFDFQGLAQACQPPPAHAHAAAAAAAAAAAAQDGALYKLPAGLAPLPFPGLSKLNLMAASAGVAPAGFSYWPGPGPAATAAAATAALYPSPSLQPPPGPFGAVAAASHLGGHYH
# Method in brief: (§1)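 Human transcription factors were made in yeast as GST fusions, captured on glutathione beads and barcoded with DNA. With a tag-only sample included, the pool was incubated with 200 nmole of a random double-stranded 16-mer DNA library in Tris/NaCl/DTT/glycerol buffer at room temperature for 30 min, then crosslinked with 0.1% formaldehyde after washing, ligated by proximity, amplified and sequenced. For binding signal, each hexamer's read frequency for a factor is divided by its frequency for the tag-only sample.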
# ETV5 = ETV5 (Homo sapiens, UniProt P41161 1-510); conditions: protein: recombinant; tags: N-terminal GST; dsDNA, one strand shown
# Method in brief: as §1
# HSF1 = HSF1 (Homo sapiens, UniProt Q00613 1-529); conditions: protein: recombinant; tags: N-terminal GST; chain copies: 3; dsDNA, one strand shown
# Method in brief: as §1
# SPIC = biological target: T2, SPIC (Homo sapiens, UniProt Q8N5J4 1-248); conditions: protein: recombinant; tags: N-terminal GST; dsDNA, one strand shown
# T2 sequence: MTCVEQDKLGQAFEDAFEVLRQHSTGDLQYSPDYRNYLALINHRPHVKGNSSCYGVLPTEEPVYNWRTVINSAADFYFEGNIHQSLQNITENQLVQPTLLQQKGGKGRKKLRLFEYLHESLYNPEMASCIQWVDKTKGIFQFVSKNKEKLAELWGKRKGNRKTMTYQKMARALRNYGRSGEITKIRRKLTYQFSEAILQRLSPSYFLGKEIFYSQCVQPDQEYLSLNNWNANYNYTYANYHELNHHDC
# Method in brief: as §1
# ELF4 = ELF4 (Homo sapiens, UniProt Q99607 1-663); conditions: protein: recombinant; tags: N-terminal GST; dsDNA, one strand shown
# Method in brief: as §1
# ELK4 = biological target: T3, ELK4 (Homo sapiens, UniProt P28324-2 1-405); conditions: protein: recombinant; tags: N-terminal GST; dsDNA, one strand shown
# T3 sequence: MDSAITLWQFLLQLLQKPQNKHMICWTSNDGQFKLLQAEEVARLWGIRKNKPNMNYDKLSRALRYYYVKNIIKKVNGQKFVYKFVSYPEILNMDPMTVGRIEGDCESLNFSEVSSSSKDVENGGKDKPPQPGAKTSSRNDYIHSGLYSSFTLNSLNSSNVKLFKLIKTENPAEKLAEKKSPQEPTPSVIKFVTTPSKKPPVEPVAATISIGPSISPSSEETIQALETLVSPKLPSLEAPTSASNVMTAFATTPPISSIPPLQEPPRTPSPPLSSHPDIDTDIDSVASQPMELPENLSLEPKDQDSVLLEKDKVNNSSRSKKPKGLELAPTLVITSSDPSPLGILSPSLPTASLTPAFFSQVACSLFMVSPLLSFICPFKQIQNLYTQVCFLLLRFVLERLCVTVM
# Method in brief: as §1
# ETV2 = biological target: T4, ETV2 (Homo sapiens, UniProt O00321 1-342); conditions: protein: recombinant; tags: N-terminal GST; dsDNA, one strand shown
# T4 sequence: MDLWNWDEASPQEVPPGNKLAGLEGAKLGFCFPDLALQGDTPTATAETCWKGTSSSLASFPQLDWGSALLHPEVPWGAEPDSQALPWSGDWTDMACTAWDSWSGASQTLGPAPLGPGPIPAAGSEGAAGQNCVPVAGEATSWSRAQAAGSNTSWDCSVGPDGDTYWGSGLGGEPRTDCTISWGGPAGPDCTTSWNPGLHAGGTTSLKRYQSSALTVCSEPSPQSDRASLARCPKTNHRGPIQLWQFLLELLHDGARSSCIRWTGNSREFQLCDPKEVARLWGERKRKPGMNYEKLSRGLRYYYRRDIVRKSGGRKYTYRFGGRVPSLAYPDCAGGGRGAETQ
# Method in brief: as §1
# ELF3 = biological target: T5, ELF3 (Homo sapiens, UniProt P78545 1-371); conditions: protein: recombinant; tags: N-terminal GST; dsDNA, one strand shown
# T5 sequence: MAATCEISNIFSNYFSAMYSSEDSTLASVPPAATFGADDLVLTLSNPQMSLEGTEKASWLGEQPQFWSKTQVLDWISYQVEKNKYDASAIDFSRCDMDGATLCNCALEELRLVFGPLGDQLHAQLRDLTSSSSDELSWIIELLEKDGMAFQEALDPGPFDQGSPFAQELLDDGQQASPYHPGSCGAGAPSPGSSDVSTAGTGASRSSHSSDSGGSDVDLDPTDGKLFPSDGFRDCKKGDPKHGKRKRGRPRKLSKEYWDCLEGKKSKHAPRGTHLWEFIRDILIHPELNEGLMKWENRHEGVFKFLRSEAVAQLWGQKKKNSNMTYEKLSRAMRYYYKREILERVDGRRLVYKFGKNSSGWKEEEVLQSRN
# Method in brief: as §1
# CRX = CRX (Homo sapiens, UniProt O43186 1-299); conditions: protein: recombinant; tags: N-terminal GST; dsDNA, one strand shown
# Method in brief: as §1
# ETV1 = ETV1 (Homo sapiens, UniProt P50549 1-477); conditions: protein: recombinant; tags: N-terminal GST; dsDNA, one strand shown
# Method in brief: as §1
# ERF = biological target: T6, ERF (Homo sapiens, UniProt P50548 1-548); conditions: protein: recombinant; tags: N-terminal GST; dsDNA, one strand shown
# T6 sequence: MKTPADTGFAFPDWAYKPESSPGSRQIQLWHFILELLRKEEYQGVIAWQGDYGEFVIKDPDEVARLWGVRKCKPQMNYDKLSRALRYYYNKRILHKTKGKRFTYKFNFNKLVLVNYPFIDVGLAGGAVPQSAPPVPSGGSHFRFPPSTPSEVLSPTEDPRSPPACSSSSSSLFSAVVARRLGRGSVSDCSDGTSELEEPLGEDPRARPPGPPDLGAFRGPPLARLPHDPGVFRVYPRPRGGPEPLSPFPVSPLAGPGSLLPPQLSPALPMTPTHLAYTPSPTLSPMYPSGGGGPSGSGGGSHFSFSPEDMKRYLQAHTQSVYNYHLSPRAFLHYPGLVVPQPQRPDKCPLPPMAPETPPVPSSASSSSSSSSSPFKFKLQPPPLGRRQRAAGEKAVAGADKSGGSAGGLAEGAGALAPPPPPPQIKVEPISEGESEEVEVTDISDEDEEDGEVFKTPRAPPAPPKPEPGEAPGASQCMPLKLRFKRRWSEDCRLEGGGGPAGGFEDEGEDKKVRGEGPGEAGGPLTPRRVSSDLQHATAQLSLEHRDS
# Method in brief: as §1
# ETV3L = biological target: T7, ETV3L (Homo sapiens, UniProt Q6ZN32 1-361); conditions: protein: recombinant; tags: N-terminal GST; dsDNA, one strand shown
# T7 sequence: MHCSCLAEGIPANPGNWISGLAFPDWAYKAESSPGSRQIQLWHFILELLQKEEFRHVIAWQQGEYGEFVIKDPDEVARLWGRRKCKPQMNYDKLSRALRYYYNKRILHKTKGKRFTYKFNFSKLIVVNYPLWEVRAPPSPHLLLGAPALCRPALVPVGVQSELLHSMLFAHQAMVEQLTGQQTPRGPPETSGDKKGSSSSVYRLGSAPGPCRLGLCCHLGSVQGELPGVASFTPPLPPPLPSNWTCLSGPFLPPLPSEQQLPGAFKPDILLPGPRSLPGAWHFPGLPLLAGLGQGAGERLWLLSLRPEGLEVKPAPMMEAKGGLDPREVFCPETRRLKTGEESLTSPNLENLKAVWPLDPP
# Method in brief: as §1
# ETS2 = biological target: T8, ETS2 (Homo sapiens, UniProt P15036 1-469); conditions: protein: recombinant; tags: N-terminal GST; dsDNA, one strand shown
# T8 sequence: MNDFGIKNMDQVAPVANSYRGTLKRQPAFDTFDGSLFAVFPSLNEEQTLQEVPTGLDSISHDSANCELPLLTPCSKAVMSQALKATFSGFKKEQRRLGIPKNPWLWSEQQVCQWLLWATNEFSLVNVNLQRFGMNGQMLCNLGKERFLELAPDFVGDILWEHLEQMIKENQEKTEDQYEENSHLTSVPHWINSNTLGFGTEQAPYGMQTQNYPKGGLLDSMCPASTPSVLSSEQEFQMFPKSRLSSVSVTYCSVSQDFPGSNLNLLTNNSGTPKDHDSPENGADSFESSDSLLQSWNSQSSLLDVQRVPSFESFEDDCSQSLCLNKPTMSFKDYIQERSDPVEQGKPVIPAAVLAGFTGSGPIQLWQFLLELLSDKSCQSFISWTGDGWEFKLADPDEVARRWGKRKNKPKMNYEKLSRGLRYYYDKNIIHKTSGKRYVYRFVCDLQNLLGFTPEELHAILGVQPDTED
# Method in brief: as §1
# SPDEF = biological target: T9, SPDEF (Homo sapiens, UniProt O95238 1-335); conditions: protein: recombinant; tags: N-terminal GST; dsDNA, one strand shown
# T9 sequence: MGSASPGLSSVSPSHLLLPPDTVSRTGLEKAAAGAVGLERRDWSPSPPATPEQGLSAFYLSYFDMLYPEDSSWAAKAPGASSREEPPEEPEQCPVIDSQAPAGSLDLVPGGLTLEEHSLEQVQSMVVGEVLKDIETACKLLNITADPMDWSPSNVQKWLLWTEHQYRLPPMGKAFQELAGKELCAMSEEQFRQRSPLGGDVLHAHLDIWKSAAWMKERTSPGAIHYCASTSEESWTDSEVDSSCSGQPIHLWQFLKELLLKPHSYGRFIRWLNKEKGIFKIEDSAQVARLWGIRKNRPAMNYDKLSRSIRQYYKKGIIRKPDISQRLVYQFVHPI
# Method in brief: as §1
# ETV7 = biological target: T10, ETV7 (Homo sapiens, UniProt Q9Y603 1-341); conditions: protein: recombinant; tags: N-terminal GST; dsDNA, one strand shown
# T10 sequence: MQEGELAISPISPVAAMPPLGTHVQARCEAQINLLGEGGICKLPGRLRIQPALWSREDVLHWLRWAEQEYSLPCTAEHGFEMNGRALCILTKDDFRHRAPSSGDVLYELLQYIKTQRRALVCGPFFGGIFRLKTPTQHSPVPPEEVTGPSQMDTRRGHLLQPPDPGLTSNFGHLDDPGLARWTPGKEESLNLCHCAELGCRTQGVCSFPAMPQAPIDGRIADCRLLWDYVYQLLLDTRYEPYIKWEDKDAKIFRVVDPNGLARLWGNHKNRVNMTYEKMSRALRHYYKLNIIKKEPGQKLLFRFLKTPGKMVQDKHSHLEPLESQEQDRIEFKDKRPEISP
# Method in brief: as §1
# ELF5 = biological target: T11, ELF5 (Homo sapiens, UniProt Q9UKW6-2 1-255); conditions: protein: recombinant; tags: N-terminal GST; dsDNA, one strand shown
# T11 sequence: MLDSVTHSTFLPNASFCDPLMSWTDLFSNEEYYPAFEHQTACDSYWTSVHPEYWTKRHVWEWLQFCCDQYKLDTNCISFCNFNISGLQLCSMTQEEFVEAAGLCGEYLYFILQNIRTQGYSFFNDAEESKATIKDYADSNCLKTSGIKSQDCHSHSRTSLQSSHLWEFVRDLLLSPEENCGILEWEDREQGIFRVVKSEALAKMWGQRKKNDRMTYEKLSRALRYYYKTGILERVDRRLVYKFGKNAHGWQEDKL
# Method in brief: as §1
# ETV3 = biological target: T12, ETV3 (Homo sapiens, UniProt P41162-2 1-143); conditions: protein: recombinant; tags: N-terminal GST; dsDNA, one strand shown
# T12 sequence: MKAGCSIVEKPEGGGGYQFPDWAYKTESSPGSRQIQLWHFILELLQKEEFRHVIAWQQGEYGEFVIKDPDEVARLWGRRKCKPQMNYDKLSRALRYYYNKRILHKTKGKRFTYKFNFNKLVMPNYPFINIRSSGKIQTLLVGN
# Method in brief: as §1
# ETV6 = ETV6 (Homo sapiens, UniProt P41212 1-452); conditions: protein: recombinant; tags: N-terminal GST; dsDNA, one strand shown
# Method in brief: as §1
# Sequence of ELF4 (Q99607 whole entry): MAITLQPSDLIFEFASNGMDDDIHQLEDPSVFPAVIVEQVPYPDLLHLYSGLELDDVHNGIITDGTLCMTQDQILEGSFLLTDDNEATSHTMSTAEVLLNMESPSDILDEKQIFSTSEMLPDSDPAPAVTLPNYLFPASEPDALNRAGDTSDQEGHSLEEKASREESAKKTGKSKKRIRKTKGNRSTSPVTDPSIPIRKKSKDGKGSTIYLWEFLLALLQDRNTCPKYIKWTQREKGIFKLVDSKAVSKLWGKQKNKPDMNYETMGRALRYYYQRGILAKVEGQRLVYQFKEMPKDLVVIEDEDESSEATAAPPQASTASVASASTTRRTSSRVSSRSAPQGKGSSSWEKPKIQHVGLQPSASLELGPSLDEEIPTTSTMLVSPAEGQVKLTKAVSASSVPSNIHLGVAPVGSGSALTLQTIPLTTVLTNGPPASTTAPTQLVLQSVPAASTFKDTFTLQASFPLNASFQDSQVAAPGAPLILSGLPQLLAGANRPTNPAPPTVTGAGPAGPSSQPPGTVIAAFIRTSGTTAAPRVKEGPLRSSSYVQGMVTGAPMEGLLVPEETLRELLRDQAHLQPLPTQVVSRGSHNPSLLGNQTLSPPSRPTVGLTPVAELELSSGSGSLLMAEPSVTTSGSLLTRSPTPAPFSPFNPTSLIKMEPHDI
# Sequence of CRX (O43186 whole entry): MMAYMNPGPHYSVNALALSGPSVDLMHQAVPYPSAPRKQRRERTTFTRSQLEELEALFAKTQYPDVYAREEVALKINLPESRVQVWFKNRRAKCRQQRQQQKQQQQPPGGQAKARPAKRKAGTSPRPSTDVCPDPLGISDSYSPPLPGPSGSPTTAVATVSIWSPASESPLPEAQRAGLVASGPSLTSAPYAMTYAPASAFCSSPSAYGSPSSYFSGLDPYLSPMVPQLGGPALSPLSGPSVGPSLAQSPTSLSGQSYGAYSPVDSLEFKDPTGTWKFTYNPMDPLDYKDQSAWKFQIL
# Sequence of HSF1 (Q00613 whole entry): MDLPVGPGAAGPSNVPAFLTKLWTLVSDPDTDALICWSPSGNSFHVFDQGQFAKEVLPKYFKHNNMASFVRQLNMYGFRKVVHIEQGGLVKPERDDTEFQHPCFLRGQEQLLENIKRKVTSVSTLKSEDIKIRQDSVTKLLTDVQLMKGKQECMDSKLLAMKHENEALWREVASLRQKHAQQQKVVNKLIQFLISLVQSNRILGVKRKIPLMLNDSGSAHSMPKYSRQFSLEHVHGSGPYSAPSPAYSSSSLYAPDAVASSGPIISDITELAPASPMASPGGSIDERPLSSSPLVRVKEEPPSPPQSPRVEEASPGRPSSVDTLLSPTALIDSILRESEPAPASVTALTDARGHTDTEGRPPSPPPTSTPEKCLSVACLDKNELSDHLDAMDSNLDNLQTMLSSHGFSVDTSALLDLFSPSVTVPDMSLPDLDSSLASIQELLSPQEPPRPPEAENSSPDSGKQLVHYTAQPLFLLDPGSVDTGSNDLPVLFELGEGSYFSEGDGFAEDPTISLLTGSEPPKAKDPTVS
# Sequence of ETV5 (P41161 whole entry): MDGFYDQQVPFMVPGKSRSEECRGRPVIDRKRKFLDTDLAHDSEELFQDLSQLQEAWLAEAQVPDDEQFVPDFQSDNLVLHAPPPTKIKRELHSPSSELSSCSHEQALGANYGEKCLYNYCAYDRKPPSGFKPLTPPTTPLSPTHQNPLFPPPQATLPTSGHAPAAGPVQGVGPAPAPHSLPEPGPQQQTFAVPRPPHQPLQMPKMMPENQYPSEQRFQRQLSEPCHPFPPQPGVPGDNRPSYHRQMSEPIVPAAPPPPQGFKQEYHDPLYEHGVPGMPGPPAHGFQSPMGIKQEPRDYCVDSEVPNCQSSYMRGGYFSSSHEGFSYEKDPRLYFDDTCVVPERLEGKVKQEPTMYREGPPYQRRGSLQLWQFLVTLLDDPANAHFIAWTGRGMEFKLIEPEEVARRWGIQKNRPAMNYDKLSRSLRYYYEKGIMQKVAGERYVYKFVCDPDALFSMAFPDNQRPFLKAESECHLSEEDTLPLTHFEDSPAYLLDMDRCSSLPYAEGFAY
# Sequence of ETV1 (P50549 whole entry): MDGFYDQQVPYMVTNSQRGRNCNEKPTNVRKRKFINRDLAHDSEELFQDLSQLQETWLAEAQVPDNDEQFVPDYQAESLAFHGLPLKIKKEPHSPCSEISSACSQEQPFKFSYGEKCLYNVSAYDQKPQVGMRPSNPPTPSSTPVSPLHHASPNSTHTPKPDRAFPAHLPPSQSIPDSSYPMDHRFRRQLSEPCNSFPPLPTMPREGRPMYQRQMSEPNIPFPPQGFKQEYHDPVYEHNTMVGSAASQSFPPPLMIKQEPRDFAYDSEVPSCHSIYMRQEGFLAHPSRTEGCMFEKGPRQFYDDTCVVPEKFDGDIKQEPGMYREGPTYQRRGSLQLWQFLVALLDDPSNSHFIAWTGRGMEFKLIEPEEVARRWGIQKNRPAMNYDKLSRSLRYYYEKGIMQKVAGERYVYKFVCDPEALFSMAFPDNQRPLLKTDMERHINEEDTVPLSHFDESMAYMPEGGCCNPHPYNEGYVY
# Sequence of ETV6 (P41212 whole entry): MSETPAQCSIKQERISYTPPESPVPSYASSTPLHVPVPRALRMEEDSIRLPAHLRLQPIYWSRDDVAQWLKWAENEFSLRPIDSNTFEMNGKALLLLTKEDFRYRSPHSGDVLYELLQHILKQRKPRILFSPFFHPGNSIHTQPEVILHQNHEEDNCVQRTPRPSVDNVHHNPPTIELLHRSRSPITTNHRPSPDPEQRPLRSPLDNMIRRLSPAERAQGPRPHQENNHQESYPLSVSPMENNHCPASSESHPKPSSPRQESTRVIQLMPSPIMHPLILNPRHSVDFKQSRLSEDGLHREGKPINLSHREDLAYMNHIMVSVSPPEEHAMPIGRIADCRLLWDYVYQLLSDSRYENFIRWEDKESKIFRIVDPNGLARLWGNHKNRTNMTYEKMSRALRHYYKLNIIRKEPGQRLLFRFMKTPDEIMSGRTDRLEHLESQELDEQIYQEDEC
sequence,measurement,setting,value
GCCCTT,binding signal,FEV,"1.19 fold enrichment (6-mer frequency, TF over GST control)"
same,binding signal,ETV5,"1.16 fold enrichment (6-mer frequency, TF over GST control)"
same,binding signal,HSF1,"1.11 fold enrichment (6-mer frequency, TF over GST control)"
same,binding signal,SPIC,"1.1 fold enrichment (6-mer frequency, TF over GST control)"
same,binding signal,ELF4,"1.13 fold enrichment (6-mer frequency, TF over GST control)"
same,binding signal,ELK4,"1.19 fold enrichment (6-mer frequency, TF over GST control)"
same,binding signal,ETV2,"1.28 fold enrichment (6-mer frequency, TF over GST control)"
same,binding signal,ELF3,"1.29 fold enrichment (6-mer frequency, TF over GST control)"
same,binding signal,CRX,"1.06 fold enrichment (6-mer frequency, TF over GST control)"
same,binding signal,ETV1,"1.17 fold enrichment (6-mer frequency, TF over GST control)"
same,binding signal,ERF,"1.11 fold enrichment (6-mer frequency, TF over GST control)"
same,binding signal,ETV3L,"1.16 fold enrichment (6-mer frequency, TF over GST control)"
same,binding signal,ETS2,"1.15 fold enrichment (6-mer frequency, TF over GST control)"
same,binding signal,SPDEF,"1.26 fold enrichment (6-mer frequency, TF over GST control)"
same,binding signal,ETV7,"1.07 fold enrichment (6-mer frequency, TF over GST control)"
same,binding signal,ELF5,"1.09 fold enrichment (6-mer frequency, TF over GST control)"
same,binding signal,ETV3,"1.14 fold enrichment (6-mer frequency, TF over GST control)"
same,binding signal,ETV6,"1.27 fold enrichment (6-mer frequency, TF over GST control)"
